Assay results taken from PubChem BioAssay (NCATS).
Results filed as inconclusive are left out. Activity calls are given as the source filed them. Calls come from the whole dose curve; as a rule, active = well fitted cell-killing curve with a large enough effect; inconclusive = small, poorly fitted or top-dose-only effect, or effect the other way; inactive = no such curve, though single readings can be large or run the other way.

What was measured:
[1] = Quantitative High-Throughput drug screen in 47 multiple myeloma cell lines against the NCATS MIPE library collection: PCM6_Riken cell viability assay (AID 1919870); details: CellTiter-Glo ATP, 48 h; series mostly up to 45.8 µM; note: nearly all actives have a fitted effect of over 30% in size
Method in brief: (§1)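 500 cells/well per myeloma line exposed to pinned MIPE 4.0 compounds for 48 h at 37 °C, 5% CO2. Viability read as ATP by CellTiter-Glo luminescence, normalised to DMSO-only (100%) and media-only (0%) wells.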

[2] = Quantitative High-Throughput drug screen in 47 multiple myeloma cell lines against the NCATS MIPE library collection: RPMI8226_ATCC cell viability assay (AID 1919871); details: RPMI8226 myeloma viability, CellTiter-Glo ATP luminescence, 48 h; series mostly up to 45.8 µM; note: nearly all actives have a fitted effect of over 30% in size
Method in brief: as §1

[3] = Quantitative High-Throughput drug screen in 47 multiple myeloma cell lines against the NCATS MIPE library collection: OPM2_DSMZ cell viability assay (AID 1919872); details: OPM2 myeloma viability, CellTiter-Glo ATP luminescence, 48 h; series mostly up to 45.8 µM; note: nearly all actives have a fitted effect of over 30% in size
Method in brief: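 Steps: seed 500 cells per well; pin-transfer MIPE 4.0 library; incubate 48 h at 37C, 5% CO2, humidified; add CellTiter-Glo, 5 min room temperature; read luminescence.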

[4] = Quantitative High-Throughput drug screen in 47 multiple myeloma cell lines against the NCATS MIPE library collection: KMS11_JCRBsus cell viability assay (AID 1919873); details: KMS11 myeloma viability, CellTiter-Glo ATP luminescence, 48 h; series mostly up to 45.8 µM; note: nearly all actives have a fitted effect of over 50% in size
Method in brief: as §1

[5] = Quantitative High-Throughput drug screen in 47 multiple myeloma cell lines against the NCATS MIPE library collection: KMS28BM_JCRB cell viability assay (AID 1919874); details: CellTiter-Glo ATP, 48 h; series mostly up to 45.8 µM; note: nearly all actives have a fitted effect of over 35% in size
Method in brief: as §1
Potency is the fitted concentration of half-maximal effect.

Structure (SMILES)	Potency [1]	Potency [2]	Potency [3]	Potency [4]	Potency [5]
CC[C@H](CC[C@@H](C)[C@H]1CC[C@H]2[C@@H]3CC=C4C[C@@H](O)CC[C@]4(C)[C@@H]3CC[C@]12C)C(C)C	inactive	inactive	inactive	inactive	inactive
C=C1C(=O)O[C@H]2[C@@H]1CCC(C)=CCC[C@@]1(C)O[C@@H]21	3.32 µM (active)	5.26 µM (active)	5.9 µM (active)	3.32 µM (active)	7.43 µM (active)
COc1cccc2c1C(=O)c1c(O)c3c(c(O)c1C2=O)C[C@@](O)(C(=O)CO)C[C@@H]3O[C@H]1C[C@H](N)[C@H](OC2CCCCO2)[C@H](C)O1 (stereo not given in full)	1.32 µM (active)	7.43 µM (active)	16.6 µM (active)	2.64 µM (active)	1.66 µM (active)
CCOC(=O)[C@H](CCc1ccccc1)N[C@@H](C)C(=O)N1[C@@H](C(=O)O)C[C@H]2CCC[C@@H]21	8.33 µM (active)	20.9 µM (active)	26.4 µM (active)	6.62 µM (active)	5.9 µM (active)
C=Cc1c(C)c2cc3nc(cc4[nH]c(cc5nc(cc1[nH]2)C(C)=C5CCC(=O)O)c(CCC(=O)OC)c4C)[C@@]1(C)C3=CC=C(C(=O)OC)[C@H]1C(=O)OC	0.0833 µM (active)	0.935 µM (active)	1.05 µM (active)	9.35 µM (active)	0.418 µM (active)
CCC(C(=O)O)C1CCC(C)C(C(C)C(O)C(C)C(=O)C(CC)C2OC3(C=CC(O)[C@@]4(CC[C@](C)(C5CC[C@@](O)(CC)C(C)O5)O4)O3)C(C)CC2C)O1 (stereo not given in full)	4.69 µM (active)	2.35 µM (active)	1.87 µM (active)	3.72 µM (active)	6.62 µM (active)
CC(C)[C@H](CO)Nc1nc(Nc2cccc(Cl)c2)c2ncn(C(C)C)c2n1	16.6 µM (active)	26.4 µM (active)	20.9 µM (active)	11.8 µM (active)	18.7 µM (active)
C=CCNC1=C2C[C@@H](C)C[C@H](OC)[C@@H](O)[C@@H](C)C=C(C)[C@H](OC(N)=O)[C@@H](OC)C=CC=C(C)C(=O)NC(=CC1=O)C2=O	1.48 µM (active)	1.05 µM (active)	2.35 µM (active)	0.059 µM (active)	0.662 µM (active)
CCCCCCCCc1ccc(CCC(N)(CO)CO)cc1	3.72 µM (active)	9.35 µM (active)	16.6 µM (active)	7.43 µM (active)	7.43 µM (active)
CCN(C(=O)c1c(O)c2c(Cl)cccc2n(C)c1=O)c1ccccc1	inactive	inactive	inactive	inactive	inactive
NC(=NCCCCCCN=C(N)N=C(N)Nc1ccc(Cl)cc1)N=C(N)Nc1ccc(Cl)cc1	2.64 µM (active)	16.6 µM (active)	14.8 µM (active)	14.8 µM (active)	18.7 µM (active)
CCNC(=O)c1cc2c(-c3cc(OCCN4CCCC4)c(Cl)cc3Cl)nc(N)nc2s1	0.743 µM (active)	1.18 µM (active)	2.96 µM (active)	0.59 µM (active)	1.32 µM (active)
CC(C(C)N1CC(=O)NC(=O)C1)N1CC(=O)NC(=O)C1 (stereo not given)	inactive	inactive	inactive	inactive	inactive
O=C1c2cccc(O)c2C(=O)c2c(O)cc(CO)cc21	inactive	16.6 µM (active)	inactive	inactive	inactive
OC[C@@H](O)[C@@H](O)[C@H](O)[C@@H](O)CO	inactive	inactive	inactive	inactive	inactive
N#Cc1cc(NC(=O)Nc2nnc(-c3ccncc3)s2)ccc1-c1cn[nH]c1	inactive	inactive	inactive	inactive	inactive
Cn1cc(-c2cnn3c(N)c(Br)c([C@H]4CCCNC4)nc23)cn1	0.662 µM (active)	7.43 µM (active)	14.8 µM (active)	5.26 µM (active)	4.69 µM (active)
CC(=O)OCC(=O)[C@@]12N=C(C)O[C@H]1C[C@H]1[C@@H]3CCC4=CC(=O)C=C[C@]4(C)[C@@H]3[C@@H](O)C[C@@]12C	11.8 µM (active)	0.469 µM (active)	inactive	0.935 µM (active)	inactive
CCCc1nc(C(C)(C)O)c(C(=O)O)n1Cc1ccc(-c2ccccc2-c2nn[nH]n2)cc1	inactive	inactive	inactive	inactive	inactive
O=C(CN1C(=O)C2(CCCC2)NC[C@H]1c1cc(F)cc(F)c1)Nc1ccc2c(c1)C[C@@]1(C2)C(=O)Nc2ncccc21	inactive	inactive	inactive	inactive	inactive
